# Results reported in PubChem BioAssay AID1159580 (chemical genetic matrix, 2015).
# Out of some 5,500 compounds screened, about 2,000 (36%) were called active. About 18% were inconclusive and are not listed. Some of the results follow. Values without a mark were called inactive. Cut-off read from the data, not from the text of the source: active = normalized growth mostly below about 0.91 (no sharp cut-off); inconclusive = no clear call, values can overlap the other calls; inactive = mostly above about 0.92.
# Assay: chemical genetic growth profiling, strain panel (AID 1159580);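 note: tested at 20 µM; growth read once vehicle control cultures reached saturation at 30 °C; 1 = growth at the plate median or of vehicle wells; lower values mean less growth of the strain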
# Details: growth OD
# [1] = S. cerevisiae deletion strains, locus YJR075W, strain HOC1, active compounds read low
# [2] = S. cerevisiae deletion strains, locus YMR307W, strain GAS1, active compounds read low
# [3] = S. cerevisiae deletion strains, locus YNL128W, strain TEP1, active compounds read low
# [4] = S. cerevisiae deletion strains, locus YNL322C, strain KRE1, active compounds read low
# [5] = S. cerevisiae deletion strains, locus YPL055C, strain LGE1, active compounds read low
# [6] = S. cerevisiae deletion strains, locus YPL241C, strain CIN2, active compounds read low
# [7] = S. cerevisiae deletion strains, locus YDL101C, strain DUN1, active compounds read low
# [8] = S. cerevisiae deletion strains, locus YHR030C, strain SLT2, active compounds read low
compound,measurement,setting,value
CCCn1c(=O)c2[nH]c(-c3ccc(OCC(=O)NCCN)cc3)nc2n(CCC)c1=O,normalized growth,"S. cerevisiae deletion strains, locus YAL040C, strain CLN3, active compounds read low",1.05
same,normalized growth,"S. cerevisiae deletion strains, locus YCL061C, strain MRC1 (second series), active compounds read low",0.984
same,normalized growth,"S. cerevisiae deletion strains, locus YDR363W, strain ESC2, active compounds read low",0.983
same,normalized growth,"S. cerevisiae deletion strains, locus YER002W, strain NOP16, active compounds read low",0.986
same,normalized growth,[1],0.99
same,normalized growth,[2],1.01
same,normalized growth,[3],0.973
same,normalized growth,"S. cerevisiae deletion strains, locus YNL175C, strain NOP13, active compounds read low",0.98
same,normalized growth,"S. cerevisiae deletion strains, locus YNL197C, strain WHI3, active compounds read low",0.977
same,normalized growth,"S. cerevisiae deletion strains, locus YNL224C, strain SQS1, active compounds read low",0.999
same,normalized growth,[4],0.95
same,normalized growth,"S. cerevisiae deletion strains, locus YOR083W, strain WHI5 (second series), active compounds read low",0.984
same,normalized growth,[5],0.973
same,normalized growth,[6],0.985
CSc1cccc(N2C(=O)CC(c3c(Cl)cccc3Cl)CC2=O)c1,normalized growth,"S. cerevisiae deletion strains, locus YAR019C, strain CDC15, active compounds read low",0.99
same,normalized growth,"S. cerevisiae deletion strains, locus YBL105C, strain PKC1, active compounds read low",0.98
same,normalized growth,"S. cerevisiae deletion strains, locus YBR135W, strain CKS1, active compounds read low",0.987
same,normalized growth,"S. cerevisiae deletion strains, locus YBR136W, strain MEC1, active compounds read low",0.989
same,normalized growth,"S. cerevisiae deletion strains, locus YBR160W, strain CDC28, active compounds read low",0.989
same,normalized growth,"S. cerevisiae deletion strains, locus YDL017W, strain CDC7, active compounds read low",0.99
same,normalized growth,"S. cerevisiae deletion strains, locus YDL028C, strain MPS1, active compounds read low",0.997
same,normalized growth,[7],0.987
same,normalized growth,"S. cerevisiae deletion strains, locus YDL108W, strain KIN28, active compounds read low",0.988
same,normalized growth,"S. cerevisiae deletion strains, locus YDL132W, strain cdc53, active compounds read low",0.982
same,normalized growth,"S. cerevisiae deletion strains, locus YDL214C, strain PRR2, active compounds read low",0.997
same,normalized growth,"S. cerevisiae deletion strains, locus YDR052C, strain DBF4, active compounds read low",0.988
same,normalized growth,"S. cerevisiae deletion strains, locus YDR054C, strain cdc34, active compounds read low",0.983
same,normalized growth,"S. cerevisiae deletion strains, locus YDR226W, strain ADK1, active compounds read low",0.983
same,normalized growth,"S. cerevisiae deletion strains, locus YDR477W, strain SNF1, active compounds read low",0.992
same,normalized growth,"S. cerevisiae deletion strains, locus YER123W, strain YCK3, active compounds read low",0.975
same,normalized growth,"S. cerevisiae deletion strains, locus YER133W, strain GLC7, active compounds read low",0.993
same,normalized growth,"S. cerevisiae deletion strains, locus YFL009W, strain cdc4, active compounds read low",0.966
same,normalized growth,"S. cerevisiae deletion strains, locus YFL029C, strain CAK1, active compounds read low",0.986
same,normalized growth,"S. cerevisiae deletion strains, locus YFR003C, strain YPI1, active compounds read low",0.983
same,normalized growth,"S. cerevisiae deletion strains, locus YFR019W, strain FAB1, active compounds read low",0.971
same,normalized growth,"S. cerevisiae deletion strains, locus YFR028C, strain CDC14, active compounds read low",0.986
same,normalized growth,"S. cerevisiae deletion strains, locus YGR040W, strain KSS1, active compounds read low",0.987
same,normalized growth,"S. cerevisiae deletion strains, locus YGR052W, strain FMP48, active compounds read low",1.02
same,normalized growth,"S. cerevisiae deletion strains, locus YGR092W, strain DBF2, active compounds read low",0.985
same,normalized growth,[8],0.894
same,normalized growth,"S. cerevisiae deletion strains, locus YHR079C, strain IRE1, active compounds read low",0.904
same,normalized growth,"S. cerevisiae deletion strains, locus YHR082C, strain KSP1, active compounds read low",0.948
same,normalized growth,"S. cerevisiae deletion strains, locus YHR205W, strain SCH9, active compounds read low",0.916
same,normalized growth,"S. cerevisiae deletion strains, locus YIL147C, strain SLN1, active compounds read low",0.996
same,normalized growth,"S. cerevisiae deletion strains, locus YJL095W, strain BCK1, active compounds read low",0.956
same,normalized growth,"S. cerevisiae deletion strains, locus YJL128C, strain PBS2, active compounds read low",0.955
same,normalized growth,"S. cerevisiae deletion strains, locus YJL157C, strain FAR1, active compounds read low",0.985
same,normalized growth,"S. cerevisiae deletion strains, locus YJR016C, strain ILV3, active compounds read low",0.987
same,normalized growth,"S. cerevisiae deletion strains, locus YJR066W, strain TOR1 (second series), active compounds read low",0.566 (active)
same,normalized growth,"S. cerevisiae deletion strains, locus YJR066W, strain TOR1, active compounds read low",0.908
same,normalized growth,"S. cerevisiae deletion strains, locus YKL048C, strain ELM1, active compounds read low",0.995
same,normalized growth,"S. cerevisiae deletion strains, locus YKL067W, strain YNK1, active compounds read low",0.992
same,normalized growth,"S. cerevisiae deletion strains, locus YKL101W, strain HSL1, active compounds read low",0.993
same,normalized growth,"S. cerevisiae deletion strains, locus YKL193C, strain SDS22, active compounds read low",0.985
same,normalized growth,"S. cerevisiae deletion strains, locus YKL203C, strain TOR2, active compounds read low",1.04
same,normalized growth,"S. cerevisiae deletion strains, locus YLR113W, strain HOG1, active compounds read low",0.889
same,normalized growth,"S. cerevisiae deletion strains, locus YLR133W, strain CKI1, active compounds read low",1
same,normalized growth,"S. cerevisiae deletion strains, locus YLR403W, strain SFP1, active compounds read low",0.946
same,normalized growth,"S. cerevisiae deletion strains, locus YML070W, strain DAK1, active compounds read low",0.995
same,normalized growth,"S. cerevisiae deletion strains, locus YMR001C, strain CDC5, active compounds read low",0.992
same,normalized growth,"S. cerevisiae deletion strains, locus YMR205C, strain PFK2 (second series), active compounds read low",0.997
same,normalized growth,"S. cerevisiae deletion strains, locus YMR277W, strain FCP1, active compounds read low",0.983
same,normalized growth,"S. cerevisiae deletion strains, locus YNL006W, strain LST8, active compounds read low",0.996
same,normalized growth,"S. cerevisiae deletion strains, locus YNL020C, strain ARK1, active compounds read low",0.993
same,normalized growth,"S. cerevisiae deletion strains, locus YNL161W, strain CBK1, active compounds read low",0.981
same,normalized growth,"S. cerevisiae deletion strains, locus YNL183C, strain NPR1, active compounds read low",0.947
same,normalized growth,"S. cerevisiae deletion strains, locus YNL207W, strain RIO2, active compounds read low",0.993
same,normalized growth,"S. cerevisiae deletion strains, locus YNL222W, strain SSU72, active compounds read low",0.981
same,normalized growth,"S. cerevisiae deletion strains, locus YNL307C, strain MCK1 (second series), active compounds read low",0.988
same,normalized growth,"S. cerevisiae deletion strains, locus YOL078W, strain AVO1, active compounds read low",0.993
same,normalized growth,"S. cerevisiae deletion strains, locus YOL136C, strain PFK27, active compounds read low",0.976
same,normalized growth,"S. cerevisiae deletion strains, locus YOR061W, strain CKA2, active compounds read low",0.994
same,normalized growth,"S. cerevisiae deletion strains, locus YOR119C, strain RIO1, active compounds read low",1
same,normalized growth,"S. cerevisiae deletion strains, locus YOR231W, strain MKK1, active compounds read low",0.918
same,normalized growth,"S. cerevisiae deletion strains, locus YOR329C, strain SCD5, active compounds read low",0.985
same,normalized growth,"S. cerevisiae deletion strains, locus YPL031C, strain PHO85, active compounds read low",0.989
same,normalized growth,"S. cerevisiae deletion strains, locus YPL153C, strain RAD53, active compounds read low",0.97
same,normalized growth,"S. cerevisiae deletion strains, locus YPL204W, strain HRR25, active compounds read low",0.981
same,normalized growth,"S. cerevisiae deletion strains, locus YPL209C, strain IPL1, active compounds read low",0.989
same,normalized growth,"S. cerevisiae deletion strains, locus YPL256C, strain CLN2, active compounds read low",0.924
same,normalized growth,"S. cerevisiae deletion strains, locus YPR025C, strain CCL1, active compounds read low",0.986
same,normalized growth,"S. cerevisiae deletion strains, locus YPR106W, strain ISR1, active compounds read low",0.979
same,normalized growth,"S. cerevisiae deletion strains, locus YPR111W, strain DBF20, active compounds read low",0.977
same,normalized growth,"S. cerevisiae deletion strains, strain NNK1, active compounds read low",0.983
same,normalized growth,"S. cerevisiae deletion strains, strain TSCII, active compounds read low",0.982
O=C(CC(Nc1ccccc1)c1ccccc1)C1CC1 (stereo not given),normalized growth,"S. cerevisiae deletion strains, locus YAL013W, strain DEP1, active compounds read low",1
same,normalized growth,"S. cerevisiae deletion strains, locus YBR229C, strain ROT2, active compounds read low",0.99
same,normalized growth,"S. cerevisiae deletion strains, locus YCL061C, strain MRC1, active compounds read low",0.974
same,normalized growth,[7],0.988
same,normalized growth,"S. cerevisiae deletion strains, locus YDL134C, strain PPH21, active compounds read low",0.982
same,normalized growth,"S. cerevisiae deletion strains, locus YDR150W, strain NUM1, active compounds read low",0.982
same,normalized growth,"S. cerevisiae deletion strains, locus YEL061C, strain CIN8, active compounds read low",0.992
same,normalized growth,"S. cerevisiae deletion strains, locus YGR078C, strain PAC10, active compounds read low",1.03
same,normalized growth,[8],0.968
same,normalized growth,"S. cerevisiae deletion strains, locus YHR087W, strain rtc3, active compounds read low",1.04
same,normalized growth,"S. cerevisiae deletion strains, locus YJL187C, strain SWE1, active compounds read low",1
same,normalized growth,"S. cerevisiae deletion strains, locus YJR043C, strain POL32, active compounds read low",0.996
same,normalized growth,[1],0.969
same,normalized growth,"S. cerevisiae deletion strains, locus YLR039C, strain RIC1, active compounds read low",0.869
same,normalized growth,"S. cerevisiae deletion strains, locus YLR058C, strain SHM2 (second series), active compounds read low",0.998
same,normalized growth,"S. cerevisiae deletion strains, locus YLR085C, strain ARP6, active compounds read low",0.992
same,normalized growth,"S. cerevisiae deletion strains, locus YLR262C, strain YPT6, active compounds read low",0.938
same,normalized growth,"S. cerevisiae deletion strains, locus YML094W, strain GIM5, active compounds read low",1.01
same,normalized growth,"S. cerevisiae deletion strains, locus YMR219W, strain ESC1, active compounds read low",0.994
same,normalized growth,"S. cerevisiae deletion strains, locus YMR263W, strain SAP30, active compounds read low",1.01
same,normalized growth,[2],1.19
same,normalized growth,[3],0.989
same,normalized growth,"S. cerevisiae deletion strains, locus YNL153C, strain GIM3, active compounds read low",1.01
same,normalized growth,"S. cerevisiae deletion strains, locus YNL298W, strain CLA4 (second series), active compounds read low",0.985
same,normalized growth,[4],0.982
same,normalized growth,"S. cerevisiae deletion strains, locus YNR030W, strain Alg12, active compounds read low",1
same,normalized growth,[5],1.02
same,normalized growth,[6],0.981
same,normalized growth,"S. cerevisiae deletion strains, locus YPR135W, strain CTF4, active compounds read low",0.915
same,normalized growth,"S. cerevisiae strains, strain wild type, active compounds read low",0.979
